From PubChem BioAssay (Tox21)
Records with an inconclusive call do not appear. Where a call stands in place of a potency, no number is given. Calls of active or inactive are those of the source. Calls come from the whole dose curve.

assay: qHTS assay for small molecule agonists of the p53 signaling pathway (AID 651631); details: HCT-116 p53RE-bla reporter, beta-lactamase FRET ratio, 16 h; series mostly up to 73.3 µM; note: nearly all actives have a fitted effect of over 15% in size
Outline: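 Testing took place in human colorectal HCT-116 cells with stable p53RE-driven beta-lactamase. After 16 h of compound exposure at 37 °C, a FRET substrate was added and fluorescence recorded 2 h later.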
Potency is the fitted concentration of half-maximal effect.

**Q.** Which Potency does the source give for `N[C@@H](Cc1cc(I)c(O)c(I)c1)C(=O)O` here?
**A.** Its Potency is “inactive”.

**Q.** For `CC(=O)C(C)=O`, which Potency is on record?
**A.** Its Potency is “inactive”.

**Q.** Which Potency does the source give for `O=C(O)c1ccc(O)cc1O` here?
**A.** Its Potency is “inactive”.

**Q.** For `CCN(CC)CCOC(=O)C(c1ccccc1)c1ccccc1`, which Potency is on record?
**A.** The Potency was “inactive”.

**Q.** Which Potency does the source give for `Cc1cccc2sc(N)nc12` here?
**A.** Its Potency is “inactive”.

**Q.** For `CC(=O)OCC(=O)[C@@]1(OC(C)=O)[C@@H](C)C[C@H]2[C@@H]3C[C@H](F)C4=CC(=O)C=C[C@]4(C)[C@@]3(F)[C@@H](O)C[C@@]21C`, which Potency is on record?
**A.** Its Potency is “inactive”.

**Q.** For `COc1ccc(C(=O)NCc2ccc(OCCN(C)C)cc2)cc1OC`, which Potency is on record?
**A.** The Potency was “inactive”.

**Q.** With `CC[C@@H](CO)NCCN[C@@H](CC)CO` as the compound, how does the Potency read?
**A.** Its Potency is “inactive”.

**Q.** Which Potency does the source give for `COc1ccc(N)c([N+](=O)[O-])c1` here?
**A.** The Potency was “inactive”.

**Q.** With `CC(=O)N[C@@H](Cc1ccc(O)cc1)C(=O)O` as the compound, how does the Potency read?
**A.** Its Potency is “inactive”.

**Q.** For `Cc1cn([C@H]2C[C@H](F)[C@@H](CO)O2)c(=O)[nH]c1=O`, which Potency is on record?
**A.** Its Potency is “inactive”.

**Q.** For `C1=CCC2CC=CC2C1` (stereo unspecified), which Potency is on record?
**A.** The Potency was “inactive”.

**Q.** With `c1ccc(CNc2ncnc3c2ncn3C2CCCCO2)cc1` (stereo unspecified) as the compound, how does the Potency read?
**A.** Its Potency is “inactive”.

**Q.** With `CC1CCCO1` (stereo unspecified) as the compound, how does the Potency read?
**A.** The Potency was “inactive”.

**Q.** For `CC(C)(C(=O)c1cccnc1)c1cccnc1`, which Potency is on record?
**A.** Its Potency is “inactive”.

**Q.** With `SCCc1cnccn1` as the compound, how does the Potency read?
**A.** The Potency was 61.1 µM (active).

**Q.** Which Potency does the source give for `CC1CCCC(=O)C1=O` (stereo unspecified) here?
**A.** Its Potency is “inactive”.

**Q.** For `CCC1CCC(CCC(=O)O)C1` (stereo unspecified), which Potency is on record?
**A.** The Potency was “inactive”.

**Q.** With `BrC(Br)C(Br)Br` as the compound, how does the Potency read?
**A.** The Potency was “inactive”.

**Q.** Which Potency does the source give for `O=c1[nH]c2cc(C(F)(F)F)c(N3CCOCC3)cc2n(CP(=O)(O)O)c1=O` here?
**A.** The Potency was “inactive”.

**Q.** For `Cc1c(C2(c3cc(Br)c(O)c(Br)c3C)OS(=O)(=O)c3ccccc32)cc(Br)c(O)c1Br`, which Potency is on record?
**A.** The Potency was “inactive”.

**Q.** With `O=C(O)CN1C(=O)c2cccc3cccc(c23)C1=O` as the compound, how does the Potency read?
**A.** Its Potency is “inactive”.

**Q.** With `CCCCCC` as the compound, how does the Potency read?
**A.** Its Potency is “inactive”.

**Q.** Which Potency does the source give for `COC(OC)OC` here?
**A.** The Potency was “inactive”.

**Q.** Which Potency does the source give for `O=C(O)CCC(=O)OC[C@@H](NC(=O)C(Cl)Cl)[C@H](O)c1ccc([N+](=O)[O-])cc1` here?
**A.** The Potency was “inactive”.

**Q.** With `CC(O)Cn1cnc2c1c(=O)n(C)c(=O)n2C` (stereo unspecified) as the compound, how does the Potency read?
**A.** The Potency was “inactive”.
